Among the data in PubChem BioAssay (NCI) are growth values, retold here.

This is part of a sample that, as a whole, favours compounds with a hit. Of some 83,000 tested, about 20% had one in any assay.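 How to read the values: 0–100, growth inhibition (40 = 60% inhibited); 0, no net growth; -100 to 0, cell death (-40 = 40% of starting cells died; -100 = all dead).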 Activity calls are given as the source filed them. The calls were made as follows: active = growth percent below 10; inactive = the rest.

For this experiment, the system named is HL-60(TB) leukemia. The experiment can be described thus: NCI-60 one-dose screen, 48 h (100 = growth as untreated, 0 = no growth, -100 = all killed). The settings on record: 10 µM unless noted.
As to `CC1=CCC(OC(=O)C(C)(C)CC(O)(C(C)O)C(O)C2(C)C=CC(Cc3ccc(C(C)C)cc3)(C(C)C)CC2)(C(C)C)CC1` (stereo not given), the growth was 95.9% (inactive).
Under `Cn1ccnc1C(=O)/C=C/c1ccc(CC(=O)Nc2ccc(Br)cc2)cc1` stands 0.748% (active); under `COc1ccc(CC(=O)c2ccc(O)cc2O)cc1`, 106% (inactive); under `COc1ccc(-c2nc(/C=C3\C(=O)N(C)c4ccccc43)c3ccccn23)cc1`, 41.1% (inactive).
Under `C=C1C(=O)O[C@H]2[C@H]1CC/C(COC(=O)C(=O)c1c[nH]c3ccccc13)=C\CC[C@@]1(C)O[C@@H]21` stands -46.5% (active); under `COc1ccc2cc(-c3ccc(-c4ccc(C(=N)N)cc4)s3)ccc2c1`, 100% (inactive); under `CC12CCC3C(CCC4CC(O)CCC43C)C1C/C(=C/O)C(=O)O2` (stereo not given), 107% (inactive).
For the compound `CC(=O)Nc1scc[n+]1Cc1ccccc1`, the growth is 55.3% (inactive).
Under `Nc1ccc(-c2ccc(N)c(Br)c2)cc1Br` stands 7.99% (active); under `O=C(CCCCN1CCOCC1)Nc1ccc(Cn2nnc3c2C(=O)c2nnn(Cc4ccc(NC(=O)CCCCN5CCOCC5)cc4)c2C3=O)cc1`, -28.4% (active); under `N#C/C(=C(/O)CCCO)c1nc2ccccc2c(=O)[nH]1`, 102% (inactive).
`COC(=O)c1c2c(c(C)[n+]([O-])c1C)C(=O)C=C(NCc1cccc(OC)c1)C2=O`: the growth is -37.3% (active).
On to `C=C(C)[C@@H]1CC[C@]2(C(=O)N3CCN(C)CC3)CC[C@]3(C)[C@H](CC[C@@H]4[C@@](C)(CCC(=O)O)[C@H](C(=C)C)CC[C@]43C)[C@@H]12`, for which the growth was 82.5% (inactive).
The value for `C=C1CC[C@@H]2[C@](C)(COC(C)=O)[C@H](OC(C)=O)CC[C@@]2(C)[C@@H]1C/C=C1/C(=O)OC[C@H]1OC(C)=O` was 79.1% (inactive); that for `CCN(CC)CCC(=O)Nc1ccc(Cn2nnc3c2C(=O)c2nnn(Cc4ccc(NC(=O)CCN(CC)CC)cc4)c2C3=O)cc1` was -36.4% (active).
As for `O=C(NCc1ccco1)C1CN(c2ccc(Cl)cc2)N(c2ccc(Cl)cc2)C1=O` (stereo not given), the growth was 5.03% (active).
On to `C=C1C(=O)O[C@H]2[C@H]1CC/C(COC(=O)CCCCCCCC(=O)OC/C1=C/CC[C@@]3(C)O[C@H]3[C@H]3OC(=O)C(=C)[C@@H]3CC1)=C\CC[C@@]1(C)O[C@@H]21`, for which the growth is -18.3% (active).
Under `CCOc1ccc(-n2c(-c3cc(OC)c(OC)c(OC)c3)nnc2-c2ccc(OC)cc2N)cc1` stands 28.5% (inactive); under `Cc1nc(-c2ccccc2)sc1CC#N`, 93.9% (inactive); under `COP(=O)(OC)c1nnn(-c2cccc([N+](=O)[O-])c2)c1C`, 99.8% (inactive).
The value for `COc1ccc(-c2nc3sccn3c2-c2ccnc(NCCCNS(=O)(=O)c3ccc(C)cc3)n2)cc1` was 0.661% (active); that for `Nc1ncc(-c2ccc3ncnc(Nc4cncc(Cl)c4)c3c2)cn1` was 92.5% (inactive); that for `Cc1cc(SCc2ccccc2)nc(N)n1` was 119% (inactive).
For the compound `CC(Sc1nc2ccccc2c(=O)n1CCc1ccc(S(N)(=O)=O)cc1)C(=O)Nc1ccc(Cl)cc1` (stereo not given), the growth is 86.2% (inactive).
For `CCOC(=O)CSc1nc2ccccc2c(=O)n1Cc1ccc(S(N)(=O)=O)cc1`, the growth is 100% (inactive).
The value for `COc1ccc2cc1Oc1ccc(cc1)C[C@H]1c3cc(c(OC)cc3CCN1C)Oc1c(OC)c(OC)cc3c1[C@H](C2)N(C)CC3` was 29.8% (inactive); that for `Cc1ccc(O)c(C(=O)O)c1` was 99.5% (inactive); that for `CC1(c2ccccc2)NC(=O)N(NC(=O)CSc2nc(-c3cccs3)nc3ccccc23)C1=O` (stereo not given) was 91.6% (inactive).
Under `CC(=Nc1ccccc1)C1=C(O)C(Cc2ccc(F)cc2)NC1=O` (stereo not given) stands -12.3% (active); under `COc1cccc(C2C(C#N)=C(N)Oc3c2ccc2ccccc32)c1` (stereo not given), -30.3% (active).
The value for `c1ccc2c(N=NSc3ncnc4nc[nH]c34)c3ccccc3nc2c1` was -5.76% (active); that for `C=C[C@]1(C)C=C2C(=O)[C@@]3(O)OC[C@@]4(CCCC(C)(C)C43O)C2(O)C(O)C1` (stereo not given in full) was -73.9% (active).
Consider `O=C(C(=O)c1cccnc1)c1cccnc1`, for which the growth was 104% (inactive).
The value for `CC/C=C\C/C=C/C=C1/C(=O)C=C[C@@H]1C/C=C\CCCC(=O)OC` was 8.98% (active); that for `C[C@H]1[C@H](C)CC[C@]2(C(=O)OCCOCCOCC[P+](c3ccccc3)(c3ccccc3)c3ccccc3)CC[C@]3(C)C(=CC[C@@H]4[C@@]5(C)CC[C@H](OC(=O)C(Cl)Cl)C(C)(C)[C@@H]5CC[C@]43C)[C@H]12` was -48.3% (active).
